Unmarked numbers belong to inactive results.
Test system: Pectobacterium parmentieri SCC3193
Test: DuctApe activity index (growth/respiration on compound as sole nutrient source, blank-subtracted) (activity index (0-3)); higher = stronger utilization of the compound, active = 3 or more
Conditions: nutrient role (plate category): carbon
Method: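 Biolog Phenotype Microarray plates PM1, PM2A (carbon), PM3 (nitrogen) and PM4 (phosphorus/sulfur) inoculated with P. parmentieri SCC3193 in M9-C minimal salts medium with Biolog dye A, and read in the OmniLog for 46 h. Each well was tested in triplicate and the experiment was run twice. DuctApe computed a blank-subtracted activity index (AV, 0-3) from the mean curves; growth is positive at AV >= 3 and negative at AV <= 2.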

Row | Compound | DuctApe activity index
1 | OCC1OC(OC2C(CO)OC(O)C(O)C2O)C(O)C(O)C1O [D-Cellobiose] | 3 (active)
2 | OCC(O)CO [Glycerol] | 3 (active)
3 | C[C@@H]1OC(O)[C@H](O)[C@H](O)[C@H]1O (stereo partly drawn) [L-Rhamnose] | 3 (active)
4 | O=C(O)CC(O)(CC(=O)O)C(=O)O [Citric acid] | 2
5 | OC[C@H]1O[C@@H](O[C@H]2[C@H](O)[C@@H](O)[C@@H](O)O[C@@H]2CO)[C@H](O)[C@@H](O)[C@H]1O [a-D-Lactose] | 3 (active)
6 | O=C(O)[C@H](O)[C@@H](O)C(=O)O [L-Tartaric acid] | 0
7 | COC(=O)CCC(=O)O [Mono-Methylsuccinate] | 2
8 | O=CO [Formic acid] | 2
9 | O=P(O)(O)OC[C@H]1OC(O)(CO)[C@@H](O)[C@@H]1O (stereo partly drawn) [D-Fructose-6-Phosphate] | 3 (active)
10 | O=C(O)CCCCCCCCC(=O)O [Sebacic acid] | 0
11 | OC[C@H]1O[C@@H](O[C@H]2[C@H](O)[C@@H](O)[C@H](O[C@H]3[C@H](O)[C@H](O)[C@H](O[C@@H]4[C@H](O)[C@H](O)[C@H](O)O[C@@H]4CO)O[C@@H]3CO)O[C@@H]2CO)[C@@H](O)[C@@H](O)[C@@H]1O [Mannan] | 0
12 | OC[C@@H](O)[C@@H](O[C@H]1O[C@H](CO)[C@@H](O)[C@H](O)[C@H]1O)[C@H](O)[C@@H](O)CO [Maltitol] | 0
13 | COC(=O)C(C)=O [Methylpyruvate] | 3 (active)
14 | CCCCCCCC/C=C\CCCCCCCC(=O)OCCOCC(OCCO)C1OCC(OCCO)C1OCCO (stereo not drawn) [Tween 80] | 0
15 | OC[C@H]1O[C@H](OC[C@H]2O[C@H](OC[C@H]3O[C@H](O[C@]4(CO)O[C@H](CO)[C@@H](O)[C@@H]4O)[C@H](O)[C@@H](O)[C@@H]3O)[C@H](O)[C@@H](O)[C@H]2O)[C@H](O)[C@@H](O)[C@H]1O [Stachyose] | 3 (active)
16 | CO[C@H]1O[C@H](CO)[C@@H](O)[C@H](O)[C@H]1O [a-Methyl-D-Glucoside] | 0
17 | O=C(O)[C@@H](O)[C@H](O)[C@H](O)[C@@H](O)C(=O)O [Mucic acid] | 3 (active)
18 | N[C@@H](C(=O)O)[C@@H](O)[C@H](O)[C@H](O)CO [D-Glucosaminic acid] | 0

Reference: the supplement of paper PMC6518042
